Results on 43 compounds are retold here after PMC4336329 (PLoS ONE, 2015).

Hit rate of the full screen: of about 310,000 compounds, about 14,000 (4.5%) showed an effect of 50% or more. The effect is printed as a negative number. The list comes from a sample in which strong results are over-represented; it also holds similar structures and randomly drawn compounds.
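Also: peak tail current of the secondary pulse compared with the same well before compound.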

The target in this assay is human ether-à-go-go-related gene (hERG) potassium channel (human, UniProt Q12809). Kind of assay: primary screen, population patch clamp on CHO cells stably expressing hERG; higher = less effect of the substance.
human ether-à-go-go-related gene (hERG) potassium channel, sequence (Q12809 whole entry, looked up): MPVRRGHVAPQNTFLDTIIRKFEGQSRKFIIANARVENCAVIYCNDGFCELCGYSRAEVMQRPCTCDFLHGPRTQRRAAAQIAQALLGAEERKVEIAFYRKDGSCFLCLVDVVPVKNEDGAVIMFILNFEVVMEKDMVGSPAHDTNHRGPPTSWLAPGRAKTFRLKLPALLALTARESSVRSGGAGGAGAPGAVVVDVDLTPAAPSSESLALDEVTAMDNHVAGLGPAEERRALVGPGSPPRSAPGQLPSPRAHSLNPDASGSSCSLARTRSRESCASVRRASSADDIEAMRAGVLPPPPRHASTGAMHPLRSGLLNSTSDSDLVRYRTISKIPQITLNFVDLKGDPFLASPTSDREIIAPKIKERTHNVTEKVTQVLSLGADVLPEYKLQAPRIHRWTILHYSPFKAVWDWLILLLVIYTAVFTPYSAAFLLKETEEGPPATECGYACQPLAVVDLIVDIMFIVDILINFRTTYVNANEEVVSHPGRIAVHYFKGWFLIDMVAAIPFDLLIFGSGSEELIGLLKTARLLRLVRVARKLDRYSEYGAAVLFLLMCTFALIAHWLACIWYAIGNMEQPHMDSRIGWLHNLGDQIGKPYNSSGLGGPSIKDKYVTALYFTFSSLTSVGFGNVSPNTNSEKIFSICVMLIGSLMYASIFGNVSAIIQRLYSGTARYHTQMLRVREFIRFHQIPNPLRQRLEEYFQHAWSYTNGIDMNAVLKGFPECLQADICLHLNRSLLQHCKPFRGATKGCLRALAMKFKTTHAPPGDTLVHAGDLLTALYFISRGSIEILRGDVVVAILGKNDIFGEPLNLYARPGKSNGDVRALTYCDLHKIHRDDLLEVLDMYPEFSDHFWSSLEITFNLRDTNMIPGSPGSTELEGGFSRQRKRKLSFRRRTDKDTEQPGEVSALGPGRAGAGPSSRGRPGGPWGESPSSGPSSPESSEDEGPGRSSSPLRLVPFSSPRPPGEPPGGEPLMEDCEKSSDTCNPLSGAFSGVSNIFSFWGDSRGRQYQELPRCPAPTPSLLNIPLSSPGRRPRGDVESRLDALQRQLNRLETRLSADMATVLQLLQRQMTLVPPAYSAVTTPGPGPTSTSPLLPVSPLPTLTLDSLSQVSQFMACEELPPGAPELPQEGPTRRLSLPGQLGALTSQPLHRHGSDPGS
Consider `COc1ccc(N2C(=O)CC(N3CCN(c4ccc(Cl)cc4)CC3)C2=O)cc1` (stereo not shown), for which the “hERG current change (%, negative = inhibition) at 10uM” value turned out to be -4.94%.
Consider `COc1ccc2c(c1)CC/C2=N\NC(=O)c1ccccc1`, for which the “hERG current change (%, negative = inhibition) at 10uM” value came to -3.69%.
With `O=S(=O)(c1ccccc1)N1CCN(Cc2ccc(Cl)cc2)CC1` the figure was -22.7%.
Under `Cc1ccccc1NC(=O)CSc1nnnn1C` stands 6.94%; under `Cc1ccc(SC(C)C(=O)N2CCC(C(N)=O)CC2)cc1` (stereo not shown), 20.1%; under `COc1cccc(-c2cc(C(=O)N/N=C/c3ccco3)c3ccccc3n2)c1`, -2.76%.
With `O=C(Cc1cccs1)N1CCCC(c2nc3c(nnn3Cc3ccc(F)cc3)c(=O)[nH]2)C1` (stereo not shown) the figure was -35.1%.
`O=C(CO/N=C/c1ccc(OC(F)F)cc1)NCc1ccc(F)cc1`: the “hERG current change (%, negative = inhibition) at 10uM” value was -79.2%.
Turning to `CCOP(=S)(OCC)SCC(=O)NC(C(=O)O)C(C)C` (stereo not shown), the “hERG current change (%, negative = inhibition) at 10uM” value is reported as 7.13%.
For `Cc1ccc(S(=O)(=O)NCCC(=O)NCC(c2ccc(F)cc2)N2CCOCC2)cc1` (stereo not shown), the “hERG current change (%, negative = inhibition) at 10uM” value is -5.84%.
With `COc1cccc(CNC(=O)CCC2CCCN(C(=O)c3ccoc3C)C2)c1` (stereo not shown) the figure was 5.6%; with `CSc1ccc(/C=C/C(=O)NC(=O)c2ccccc2O)cc1`, 11.3%.
As for `CCOc1ccc(CNC(=O)CCC(=O)N2Cc3ccccc3Oc3ncccc32)cc1`, the “hERG current change (%, negative = inhibition) at 10uM” value is listed as -51.1%.
In the case of `O=C(NC1CCCCC1)c1ccc2c(=O)n(CC3CCCO3)c(=O)[nH]c2c1` (stereo not shown), the “hERG current change (%, negative = inhibition) at 10uM” value is recorded as 5.86%.
Under `CCOC(=O)C1CCN(Cc2ccc(Cl)c(Cl)c2)CC1` stands -5.6%; under `CCCCN1C(=O)c2ccc(C(=O)Nc3c(N)n(CCCC)c(=O)n(C)c3=O)cc2C1=O`, -51.9%; under `CCOC(=O)CSc1nnc(-c2ccco2)n1-c1ccccc1`, -27.6%.
Take `COC(=O)c1c(N)sc(C(C)=O)c1C`: the “hERG current change (%, negative = inhibition) at 10uM” value is given as 0.466%.
Consider `Cc1cc2cc(C(c3nnnn3C3CCCC3)N(Cc3cccnc3)Cc3ccco3)c(=O)[nH]c2cc1C` (stereo not shown), for which the “hERG current change (%, negative = inhibition) at 10uM” value was -24.3%.
With `CN1CCN(c2ccc(S(=O)(=O)N3CCOCC3)cc2NC(=O)COc2ccc(F)cc2Cl)CC1` the figure was -61.5%; with `Clc1cccc(CNCCc2ccc3c(c2)OCO3)c1.O=C(O)C(=O)O`, -24%.
Under `Cc1cc(NC(=O)c2ccc(Br)o2)ccc1NC(=O)c1ccco1` stands -58.2%; under `CS(=O)(=O)c1nc(-c2ccccc2)cc(-c2ccccc2)c1C#N`, 8.33%; under `Cc1oc(CC(C)C)cc1C(=O)Nc1cccc2ccccc12`, -58.8%.
Under `Cn1c(Cc2cccc3ccccc23)nnc1SCC(=O)N1CCN(c2cccc(Cl)c2)CC1` stands -25.7%.
Take `COc1cc(CNc2ccc(N3CCOCC3)cc2)cc(Br)c1OC`: the “hERG current change (%, negative = inhibition) at 10uM” value was -23.4%.
With `CCn1c(=O)cc(SCC(=O)NCCCN2CCN(c3ccc(F)cc3)CC2)c2ccccc21` the figure was -46%.
With `O=C(c1ccc(Cl)cc1)c1cc(-c2ccccn2)c(N2CCOCC2)s1` the figure was -54.9%; with `CCOC(=O)CSc1nnc(-c2ccoc2C)n1-c1ccc(C)cc1`, -19.3%; with `O=C(CN1CCN(S(=O)(=O)c2ccc(Cl)cc2)CC1)NCC1(N2CCOCC2)CCCCC1`, -39.3%.
With `CCOC(=O)Nc1ccc2c(c1)ncn2C1CCCCC1` the figure was -8.98%; with `CN1CCN(c2ccccc2NC(=O)c2ccc(-c3ccccc3)cc2)CC1`, -31.6%.
On to `O=C(c1ccccc1)N1CC(COc2ccccc2)OC(c2cccnc2)O1` (stereo not shown), for which the “hERG current change (%, negative = inhibition) at 10uM” value is on record as -5.14%.
Turning to `Cc1cc(NC(=O)CCN2CCCCC2)ccc1Br`, the “hERG current change (%, negative = inhibition) at 10uM” value is listed as -72.8%.
With `CC(=O)CCc1ccc(OCCCCn2cncn2)cc1` the figure was -4.29%; with `CCOc1ccc(Cn2nnc(C(=O)NCc3ccc(OC)cc3)c2N)cc1`, 6.41%.
With `Cc1cc(S(=O)(=O)N2CCOCC2)ccc1OCC(=O)NCC1CCCO1` (stereo not shown) the figure was -0.633%.
Under `CCCCOC(=O)NC(NCC(O)c1ccccc1)(C(F)(F)F)C(F)(F)F` (stereo not shown) stands 6.78%.
For the compound `COC(=O)c1ccc(Nc2cc(C)nc3nc(C)nn23)cc1`, the “hERG current change (%, negative = inhibition) at 10uM” value was determined as -37.8%.
Turning to `Cc1ccc(NC(=O)c2cc(S(=O)(=O)N3CCCCC3)ccc2N2CCOCC2)cc1F`, the “hERG current change (%, negative = inhibition) at 10uM” value is -13.9%.
Under `CC1=CC(C)(C)Nc2ccc(OC(=O)c3ccco3)cc21` stands -0.0756%.
For the compound `O=C(CN(C(=O)c1csnn1)c1cccc(Cl)c1)NC1CCCC1`, the “hERG current change (%, negative = inhibition) at 10uM” value is -2.38%.
For `O=C1c2oc3ccccc3c(=O)c2C(c2cccc(Br)c2)N1Cc1ccco1` (stereo not shown), the “hERG current change (%, negative = inhibition) at 10uM” value is -8.64%.
